SMILES strings stand for the structures. Where a name gives a salt, the structure may show the parent alone. ± gives the standard deviation of the averaged measurements.

The assay concerns iBMDM (immortalised mouse bone-marrow-derived macrophages), LPS-stimulated. Kind of assay: mitochondrial superoxide (MitoSOX fluorescence) fold increase over unstimulated control; higher = more LPS-induced mitochondrial ROS (less inhibition). The note with it: inhibitor concentration: 500 nM; LPS: 100 ng/ml; time after LPS: 4 h. In short, it runs like this:
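After 20 h in phenol-red-free 1% FCS/DMEM in black 96-well plates, immortalised mouse bone-marrow-derived macrophages were exposed to kinase inhibitors (500 nM) for 30 min, 1 μM MitoSox for 10 min and then LPS (100 ng/ml). A ClarioStar plate reader recorded fluorescence at 510/580 nm every 60 min for 4 h. The reported mitochondrial superoxide is the mean fold induction versus untreated macrophages over triplicate wells.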
In turn, `Cc1cc(O)c2c(c1)C(=O)c1cccc(O)c1C2=O` [Chrysophanic Acid] gave a mitochondrial superoxide of 1.48 ± 0.022.

`N#CC(=C(/N)Sc1ccccc1N)/C(C#N)=C(\N)Sc1ccccc1N`: the mitochondrial superoxide worked out at 1.45 ± 0.047.

On to `COc1ccc(-c2nc(N3CCOCC3)c3sc(CN(C)c4ncc(C(=O)NO)cn4)cc3n2)cn1`, for which the mitochondrial superoxide was found to be 1.77 ± 0.17. In turn, `NCC(=O)Nc1ccc(-n2nc(C(F)(F)F)cc2-c2ccc3c(ccc4ccccc43)c2)cc1` returned a mitochondrial superoxide of 1.49 ± 0.087. As to `CNC(=O)c1ccccc1Nc1nc(Nc2ccc(N3CCOCC3)cc2OC)ncc1Cl`, the mitochondrial superoxide was determined as 1.23 ± 0.081.

Compound `CCC(=O)N1CCN(c2ccc(-n3c(=O)ccc4cnc5ccc(-c6cnc7ccccc7c6)cc5c43)cc2C(F)(F)F)CC1` [Torin 1] gave a mitochondrial superoxide of 1.35 ± 0.044. Under `COc1ccc(C(=O)Nc2sc3c(c2C(N)=O)CCCC3)cc1OC` stands 1.64 ± 0.03.

`Cc1nc(Nc2ncc(C(=O)Nc3c(C)cccc3Cl)s2)cc(N2CCN(CCO)CC2)n1` [Dasatinib] yielded a mitochondrial superoxide of 1.85 ± 0.068. Under `CC[C@H](Nc1ncnc2[nH]cnc12)c1nc2cccc(F)c2c(=O)n1-c1ccccc1` [CAL-101 (Idelalisib, GS-1101)] stands 1.48 ± 0.11; under `c1cncc(CN2CCC(n3ncc4c(N5CCOCC5)nc(-c5ccc6[nH]ccc6c5)nc43)CC2)c1`, 1.66 ± 0.063; under `C[C@]1(O)C[C@@H](c2nc(-c3ccc4ccc(-c5ccccc5)nc4c3)c3c(N)nccn32)C1` [OSI-906 (Linsitinib)], 1.56 ± 0.19. `CCc1cc2c(cc1N1CCC(N3CCOCC3)CC1)C(C)(C)c1[nH]c3cc(C#N)ccc3c1C2=O` gave a mitochondrial superoxide of 1.64 ± 0.12. The figure for `Cn1cnc2c(F)c(Nc3ccc(Br)cc3F)c(C(=O)NOCCO)cc21` is 1.29 ± 0.028. The figure for `Cc1cc(F)c(Nc2ncnc3cc(OCc4ccccc4)ccc23)cc1O` is 1.2 ± 0.016; for `Nc1nccc(Oc2ccc(NC(=O)c3c[nH]cc(-c4ccc(F)cc4)c3=O)cc2F)c1Cl` it is 1.37 ± 0.11. Consider `COc1cc(Nc2c(C#N)cnc3cc(OCCCN4CCN(C)CC4)c(OC)cc23)c(Cl)cc1Cl` [Bosutinib (SKI-606)], for which the mitochondrial superoxide amounted to 1.81 ± 0.04. Take `Oc1ccc(Nc2nc(-c3ccc(Cl)cc3)cs2)cc1`: the mitochondrial superoxide came to 1.71 ± 0.11. Regarding `CC(C)(C#N)c1ccc(N2C(=O)OCc3cnc4ccc(-c5cnc6ccccc6c5)cc4c32)cc1`, the mitochondrial superoxide amounted to 1.676 ± 0.013. The figure for `Cn1cc(-c2ccc3nnc(Sc4ccc5ncccc5c4)n3n2)cn1` is 1.525 ± 0.0078; for `CO[C@H]1C[C@@H]2CC[C@@H](C)[C@@](O)(O2)C(=O)C(=O)N2CCCC[C@H]2C(=O)O[C@H]([C@H](C)C[C@@H]2CC[C@@H](OCCO)[C@H](OC)C2)CC(=O)[C@H](C)/C=C(\C)[C@@H](O)[C@@H](OC)C(=O)[C@H](C)C[C@H](C)/C=C/C=C/C=C/1C` [Everolimus (RAD001)] it is 1.5 ± 0.06.

The compound `Cc1[nH]c(/C=C2\C(=O)Nc3ccc(S(=O)(=O)Cc4c(Cl)cccc4Cl)cc32)c(C)c1C(=O)N1CCC[C@@H]1CN1CCCC1` had a mitochondrial superoxide of 1.77 ± 0.028. Consider `CN1CCN(C2CCN(C(=O)Nc3cc(Oc4ccc(NC(=O)C5(C(=O)Nc6ccc(F)cc6)CC5)c(F)c4)ccn3)CC2)CC1` [Golvatinib (E7050)], for which the mitochondrial superoxide is 1.09 ± 0.071.

Turning to `Cn1cnc(-c2cc3nccc(Oc4ccc(NC(=S)NC(=O)Cc5ccccc5)cc4F)c3s2)c1`, the mitochondrial superoxide stood at 1.26 ± 0.059. Turning to `Cn1cc(C2=C(c3cn(CCCSC(=N)N)c4ccccc34)C(=O)NC2=O)c2ccccc21` [Ro 31-8220 Mesylate], the mitochondrial superoxide was 1.79 ± 0.12. Under `CCN(CC)CCCC(C)Nc1nc(C)cc(Nc2ccc3nc(C)cc(N)c3c2)n1` (stereo unspecified) stands 1.65 ± 0.15; under `Cn1cc(-c2ccc3ncc(Cc4ccc5ncccc5c4)n3n2)cn1`, 1.61 ± 0.14; under `CC[C@@H]1C(=O)N(C)c2cnc(Nc3ccc(C(=O)N[C@H]4CC[C@H](N5CCN(CC6CC6)CC5)CC4)cc3OC)nc2N1C(C)C` [Volasertib (BI 6727)], 1.37 ± 0.043. The figure for `CS(=O)(=O)N1CCc2c(-c3cnc(N)nc3)nc(N3CCOCC3)nc21` is 1.55 ± 0.025. Under `CC(=O)Nc1cccc(-n2c(=O)n(C3CC3)c(=O)c3c(Nc4ccc(I)cc4F)n(C)c(=O)c(C)c32)c1` stands 1.62 ± 0.083; under `CO[C@H]1C[C@@H]2CC[C@@H](C)[C@@](O)(O2)C(=O)C(=O)N2CCCC[C@H]2C(=O)O[C@H]([C@H](C)C[C@@H]2CC[C@@H](OP(C)(C)=O)[C@H](OC)C2)CC(=O)[C@H](C)/C=C(\C)[C@@H](O)[C@@H](OC)C(=O)[C@H](C)C[C@H](C)/C=C/C=C/C=C/1C` [Ridaforolimus (Deforolimus, MK-8669)], 1.78 ± 0.04. The compound `Cc1cc2c(F)c(Oc3ncnn4cc(OC[C@@H](C)OC(=O)[C@H](C)N)c(C)c34)ccc2[nH]1` registered a mitochondrial superoxide of 1.53 ± 0.016.

(Values after the supplement of paper PMC7393113.)
